The list is not random: actives were taken first. Their share in the collection is about 1.2%.
RecA splice inh: blocks M. tuberculosis RecA intein splicing; cell-free RecA intein splicing, fluorescence; hit rate 0.75% among 290,000; P9WHJ3; inhibition, % (concentration not given with the values); in the data active = inhibition above about 30%;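 also: 0% = vehicle wells and 100% = reference inhibitor control wells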
Mtb betalactam: beta-lactam sensitization of Mtb H37Rv. inhibition, % at 25 µM. hit rate 0.27% among 330,000. M. tuberculosis H37Rv growth with meropenem, percent inhibition; call rule not given here;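 also: growth measured after seven days incubation then overnight dye step; 0% = bacteria only wells and 100% = bacteria with antibiotic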
CCHF vOTU inh-1: CCHFV vOTU protease inhibition. Pep-AMC fluorescence. inhibition, % at 11.5 µM. hit rate 0.55% among 370,000. AID 651958; also: 0% = vehicle wells with enzyme and 100% = no enzyme wells
Rv3671c protease: inhibitors of M. tuberculosis serine protease Rv3671c; hit rate 0.048% among 320,000; inhibition, % at 5.96 µM; P9WHR9; in the data active = inhibition above about 38%;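 also: extracellular domain of Rv3671c used as enzyme; 0% = enzyme with DMSO and 100% = no enzyme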
Target sequence (P9WHR9 whole entry, looked up, the tested form may be a part): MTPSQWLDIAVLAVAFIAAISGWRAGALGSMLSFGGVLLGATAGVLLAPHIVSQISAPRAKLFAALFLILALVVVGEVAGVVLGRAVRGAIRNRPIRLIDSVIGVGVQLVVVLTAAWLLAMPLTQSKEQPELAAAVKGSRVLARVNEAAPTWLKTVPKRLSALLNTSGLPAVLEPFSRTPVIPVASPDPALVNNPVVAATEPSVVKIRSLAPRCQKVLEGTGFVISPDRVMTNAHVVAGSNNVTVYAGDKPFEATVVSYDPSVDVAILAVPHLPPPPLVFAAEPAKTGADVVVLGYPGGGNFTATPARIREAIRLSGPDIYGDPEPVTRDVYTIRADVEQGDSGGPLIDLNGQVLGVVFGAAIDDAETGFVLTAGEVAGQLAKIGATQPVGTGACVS
Mtb UGM inh: Mtb UDP-galactopyranose mutase inhibition. purified UGM, fluorescence polarization probe displacement. P9WIQ1. hit rate 0.06% among 320,000. inhibition, % at 10 µM; in the data active = inhibition above about 10%, passing the limit was not always enough
CCHF vOTU inh-2: confirmation of CCHF virus vOTU protease inhibitors; Recombinant CCHFV vOTU, Pep-AMC fluorescence; shares compounds with CCHF vOTU inh-1; hit rate 17% among 1,900; inhibition, % at 11.5 µM
* hit, by the source's call; . = not tested or not shown; ! = a repeat was not active. Rule as the data show it, unless noted: active = inhibition above about 30%; inactive = the rest.

SMILES | RecA splice inh | Mtb betalactam | CCHF vOTU inh-1 | Rv3671c protease | Mtb UGM inh | CCHF vOTU inh-2
COc1ccc(S(N)(=O)=O)cc1C(=O)OCC(=O)N1CCCC(C)C1 (stereo unspecified) | . | -5.3 | 29.8* | 12.6 | -1.0 | -16.5
COc1ccc(C(NC(C)=O)c2nccc3cc(OC)c(OC)cc23)cc1OC (stereo unspecified) | -0.1 | 1.2 | -2.8 | . | -0.2 | .
Cc1ccc(S(=O)(=O)NC(Cc2ccccc2)C(=O)NN)cc1 (stereo unspecified) | -2.0 | -13.6 | -3.7 | -7.0 | 2.7 | .
O=C(NC(=S)Nc1ccccc1N1CCCC1)c1ccc(F)cc1 | 7.1 | -0.6 | 31.9* | -16.3 | -2.2 | 33.4*
CCc1cccc(OCC(=O)Nc2ccc(C(=O)O)cc2NC(=O)COc2cccc(CC)c2)c1 | 5.2 | -2.1 | 33.5* | -11.8 | -1.7 | 5.1
Cc1cc2oc(=O)c3c(c2cc1OC(=O)c1ccco1)CCCC3 | -2.4 | 0.4 | 1.8 | 7.0 | -5.6 | .
Cc1ccc(S(=O)(=O)n2ccc(-c3c(-c4ccc(Cl)cc4)noc3C)n2)cc1 | . | . | 5.9 | . | . | .
CC(NC(=O)Nc1ccc(O)cc1)(C(F)(F)F)C(F)(F)F | -6.3 | -10.8 | 52.1* | -17.9 | -0.1 | -2.4
Cc1ccc(/C=C(\CCC(=O)O)c2nc3ccccc3s2)cc1[N+](=O)[O-] | 10.5 | 5.5 | 31.2* | 2.7 | 1.1 | 21.4
COC(=O)[C@]12C[C@H](CC(=O)N3CCSCC3)C(=O)N(Cc3ccc4c(c3)OCO4)C1=C[C@H](C(C)C)O[C@@H]2C1CC1 | . | . | -0.8 | . | . | .
COc1ccc(C(=O)N/C(N)=N/c2nc3ccccc3o2)cc1 | 2.5 | 67.7 | 7.2 | -2.1 | 0.8 | .
O=C(CCN1C(=O)/C(=C/c2cccs2)SC1=S)Nc1ccc(O)cc1 | 8.1 | 3.2 | 11.0 | -34.8 | 6.0 | .
Cc1ccccc1N/C(=N/S(=O)(=O)c1ccccc1)c1ccc(F)cc1 | -0.2 | -4.6 | 8.3 | 0.5 | -1.9 | .
CN(C)c1ccc(/C=C(/C#N)C(=O)NCc2ccccc2)o1 | -5.2 | 0.4 | 31.9* | -6.7 | 0.8 | 22.9
O=S(=O)(O)c1cc(Cl)cc(N=Nc2ccc(O)cc2O)c1O | . | . | 31.3* | . | . | 7.6
COc1ccc(OC)c(S(=O)(=O)Nc2cccc3ccccc23)c1 | 4.8 | 2.7 | -7.5 | -6.4 | 1.6 | .
O=C1C=CC(=O)c2c(O)c(N3CCN(CCOCCO)CC3)c(Br)c(O)c21 | . | . | 111.1* | . | . | 103.6*
CCCCNC(=O)C1(C)CCN1C(=O)Cc1cccc2ccccc12 (stereo unspecified) | . | . | 46.7* | . | . | -22.9
CCCCNC(=O)C[C@H]1C[C@@]2(C(=O)OC)C(=C[C@H](C(C)C)O[C@@H]2C2CC2)N(Cc2ccc(Cl)cc2Cl)C1=O | . | . | -1.0 | . | . | .
CCCCCCCCN1C(=O)[C@@H](CC(=O)NCc2cccc(C(F)(F)F)c2)C[C@@]2(C(=O)OC)C1=C[C@H](C(C)C)O[C@@H]2C1CC1 | . | . | 29.8* | . | . | 30.7*
Cc1cc2cc(NC(=O)c3ccco3)ccc2[nH]1 | 5.4 | 0.5 | 32.7* | 3.4 | -1.7 | -10.9
C[C@@H]1CN([C@@H](C)CO)C(=O)CCCn2cc(nn2)CO[C@H]1CN(C)C(=O)Nc1ccnc(N2CCOCC2)c1 | . | . | 0.9 | . | . | .
O=C(CS(=O)c1ccc(C(F)(F)F)cc1[N+](=O)[O-])Oc1ccc(Cl)cc1 (stereo unspecified) | 12.0 | 93.0 | 2.9 | 5.0 | 0.1 | .
Cc1nnc(N/N=C/c2ccc(Br)cc2)n1N | -9.7 | 96.4 | 94.2* | -17.4 | 0.5 | -12.9
Fc1ccc(-c2nn(-c3ccccc3)cc2CNCc2ccccc2)cc1 | 10.9 | 98.3 | -6.8 | 1.0 | -1.5 | .
SMILES | RecA splice inh | Mtb betalactam | CCHF vOTU inh-1 | Rv3671c protease | Mtb UGM inh | CCHF vOTU inh-2
O=C(CNS(=O)(=O)c1ccc(Br)s1)N1CCN(c2ccccn2)CC1 | . | . | -1.3 | . | . | .
O=C(Cn1cnc2c(OCc3ccccc3)ncnc21)NCCCN1CCCC1=O | . | 4.6 | 30.1* | 0.3 | -1.5 | 3.1
CN(C)c1ccc(N/C=C/C(=O)c2ccccc2)cc1 | -0.4 | 19.2 | 60.5* | -71.3 | -4.7 | -4.1
CCC(=O)N1CCc2cc(Br)c(S(=O)(=O)N3CCC(C(=O)NCCCOC(C)C)CC3)cc21 | . | . | -1.5 | . | . | .
Cc1ccc(NC(=O)c2cccc3c2-c2ccccc2C3=O)c(C)c1 | . | . | 3.3 | . | . | .
CCCCNS(=O)(=O)CC1NCc2ccc(C)cc21 (stereo unspecified) | . | . | 2.6 | . | . | .
Cc1nc(NC2CCCC2)c2nnn(Cc3ccccc3)c2n1 | . | . | 7.3 | . | . | .
CC(NC(=O)CS(=O)(=O)c1ccccc1)c1ccccc1 (stereo unspecified) | 3.0 | -22.9 | 36.1* | -6.0 | 3.3 | -25.4

Bioassay records (PubChem)
